Screening results as filed in PubChem BioAssay.
Shown are actives, neighbours in structure and some others; about 18% of the full set was active somewhere.
IL1B secr inh: qHTS for Inhibitors of Inflammasome Signaling: IL-1-beta AlphaLISA Primary Screen; actives 4.7% (n = 360,000); activity change, % at 57.5 µM; THP-1 LPS/ATP IL-1B secretion, AlphaLISA, 16 h; stronger effect = lower value; in the data active means activity change below about -50%; inconclusive means mostly about -30% to -49%
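THP-1 cells pretreated 1 hr with compounds (up to 57.5 uM final), then stimulated with LPS (250 ng/mL final) plus ATP (1.25 mM final); secreted IL-1B measured by AlphaLISA after 16 hr, decreased signal indicating inhibition.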
Gal4-VP16 FLuc: VP16 counterscreen qHTS for inhibitors of ROR gamma transcriptional activity | Drosophila S2 Gal4-VP16 UAS-luciferase, luminescence, 20 h | Potency, µM (series often up to 53.6 µM), inactives show at the highest dose activity, negative = inhibition, hits mostly inhibitors | actives 3.5% (n = 310,000) | AID 2546, 2010;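 further: Gal4-VP16 expression switched on by copper sulfate through the metallothionein promoter; potency means the concentration at half of the fitted maximal effect; nearly all actives have a fitted effect of over 50% in size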
TDP1 cell CPT: qHTS for Inhibitors of human tyrosyl-DNA phosphodiesterase 1 (TDP1): qHTS in cells in presence of CPT; chicken DT40 Tdp1-/-;hTDP1 cells + 20 nM CPT, ATP luminescence, 48 h; Potency, µM (top dose mostly 46.2 µM), for inactives: at the top dose activity change, negative = growth inhibition, most hits filed as inhibitors; actives 12% (n = 420,000); AID 686979, 2013; further: potency means the concentration at half of the fitted maximal effect; nearly all actives have a fitted effect of over 55% in size
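Chicken DT40 Tdp1-/- cells complemented with human TDP1, 400 cells/well, exposed to compounds plus 20 nM camptothecin for at least 48 h at 37 C; viability read as ATP content by CellTiter-Glo luminescence.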
TDP1 cell noCPT: qHTS for Inhibitors of human tyrosyl-DNA phosphodiesterase 1 (TDP1): qHTS in cells in absence of CPT | actives 15% (n = 420,000) | AID 686978, 2013 | Potency, µM (top dose mostly 46.2 µM), inactives show at the top dose activity change, negative = growth inhibition, most hits filed as inhibitors | DT40 Tdp1-/- hTDP1 cells, no CPT, ATP luminescence, 48 h; further: potency means the concentration at half of the fitted maximal effect; nearly all actives have a fitted effect of over 55% in size
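No-CPT arm: Tdp1-/-;hTDP1 DT40 cells (400/well) plus compounds, incubated ≥48 hr at 37 °C. Readout CellTiter-Glo luminescence.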
LDHA inh: qHTS assay for inhibitors of human lactate dehydrogenase | actives 0.15% (n = 480,000) | activity change, % (values are at about 110 or 230 µM) | purified LDHA, NADH/diaphorase-resazurin fluorescence; stronger effect = lower value | L-lactate dehydrogenase A chain (Homo sapiens), P00338; in the data active means activity change below about -30%; inconclusive means mostly about -25% to -30%;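 further: plate controls were DMSO wells for no effect and wells without enzyme for full effect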
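LDH5 2 nM; NADH 0.06 mM, pyruvate 0.2 mM; 200 mM Tris pH 7.4, EDTA, Tween-20; 5 min RT. Detection: diaphorase 0.133 mg/mL + resazurin 37 µM, fluorescence ex540/em590 at 0 and 20 min; normalized to enzyme-free and DMSO wells.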
RORgamma inh: qHTS for inhibitors of ROR gamma transcriptional activity; Nuclear receptor ROR-gamma (Mus musculus), P51450; Drosophila S2 Gal4-RORgamma UAS-luciferase reporter, 20 h; Potency, µM (titrated, usually from 53.6 µM), without a hit: top-dose activity change, negative = inhibition, usual class: inhibitors; actives 5.4% (n = 310,000); AID 2551, 2010; further: potency means the concentration at half of the fitted maximal effect; nearly all actives have a fitted effect of over 60% in size
Target sequence (P51450 whole entry, looked up, the tested form may be a part): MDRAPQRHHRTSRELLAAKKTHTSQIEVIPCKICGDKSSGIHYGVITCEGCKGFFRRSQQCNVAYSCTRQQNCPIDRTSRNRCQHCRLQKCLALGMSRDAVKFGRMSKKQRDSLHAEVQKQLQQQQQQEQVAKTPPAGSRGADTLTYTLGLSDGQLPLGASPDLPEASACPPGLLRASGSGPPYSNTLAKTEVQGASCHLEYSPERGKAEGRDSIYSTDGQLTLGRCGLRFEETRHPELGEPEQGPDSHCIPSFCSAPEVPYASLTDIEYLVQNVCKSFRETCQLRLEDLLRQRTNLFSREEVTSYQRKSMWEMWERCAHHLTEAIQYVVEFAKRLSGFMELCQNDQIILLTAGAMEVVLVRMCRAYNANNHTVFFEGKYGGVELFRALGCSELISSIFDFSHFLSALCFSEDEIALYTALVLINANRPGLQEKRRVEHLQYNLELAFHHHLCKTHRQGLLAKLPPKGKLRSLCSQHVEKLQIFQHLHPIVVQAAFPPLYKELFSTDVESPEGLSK
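Drosophila Schneider cells stably carrying a metallothionein-driven Gal4 DBD–ROR gamma fusion and a UAS-Photinus luciferase reporter were exposed to compound for 1 hr, then induced with copper sulfate (700 uM final) for 20 hr at ambient temperature before luminescence reading.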
The depositor's hits bear a star; ? = inconclusive; / = no result shown; [ ] = another dose, or the depositor's remark. Unless noted, the call rests on the fitted dose curve; in most records, active means well fitted curve in the direction sought with a large enough effect; inconclusive means small, poorly fitted or top-dose-only effect, or another doubt; inactive means no such curve, though single readings can be large; an effect the other way counts as inactive or inconclusive. Unless noted, on the % scale 0 is the no-effect control and ±100 the full control effect.

SMILES | IL1B secr inh | Gal4-VP16 FLuc | TDP1 cell CPT | TDP1 cell noCPT | LDHA inh | RORgamma inh
Cc1nc(SCC(=O)NC(C)(C#N)C(C)C)n(C2CCCC2)c1C (stereo unspecified) | / | / | / | / | -2 | /
Cn1c(C(=O)NCCCN2CCc3ccccc3C2)cc2c(=O)n(C)c3ccccc3c21 | -53* | -7% | ? | ? | 13 | -18%
Fc1cc(Br)ccc1Nc1c2c(nc3nc(-c4cccs4)nn13)CCCC2 | / | / | 21µM* | 18µM* | 1 | /
CC(C)CC1C(=O)N(Cc2cn(CCC3OCCCO3)nn2)CCS(=O)(=O)N1Cc1ccc(-c2ccccc2)cc1 (stereo unspecified) | 17 | / | ? | ? | 4 | /
COc1ccccc1NS(=O)(=O)c1cccc(NC(=O)Nc2ccccc2)c1 | -79* | -4% | ? | 15µM* | -6 | ?
O=C1Cc2ccccc2Sc2cc(OCCCN3CCCCC3)ccc21 | 0 | -8% | ? | ? | 8 | 8%
COc1cccc(Nc2nc3ccccc3nc2NS(=O)(=O)c2ccc(Cl)cc2)c1 | / | / | / | / | -3 | /
CCOc1ccccc1OCc1nn2c(C)nnc2s1 | / | / | / | / | 4 | /
Nc1ncc(Br)cc1S(=O)(=O)NCCC(=O)Nc1cccc(Cl)c1 | -61* | -5% | -20% | -13% | 0 | 33%
CSc1nc(=O)c2c(n1C)NC(=O)CC2c1ccc2c(c1)OCO2 (stereo unspecified) | / | / | / | / | 7 | /
COc1ccc(-c2cn3cc(C(=O)NN)ccc3n2)cc1 | -2 | 10µM* | ? | ? | -3 | ?
CC(=O)Nc1ccc(NC(=O)c2c([N+](=O)[O-])c(C(C)(C)C)nn2C)cc1 | / | -3% | -28% | ? | -11 | -2%
O=C(Oc1ccc(OC(=O)c2ccco2)c(S(=O)(=O)c2ccc(Cl)cc2)c1)c1ccco1 | -8 | ? | -22% | 16µM* | -7 | ?
CCOc1cc(N2CCOCC2)c(OCC)cc1NC(=O)c1ccc(S(C)(=O)=O)cc1 | -3 | -1%[10 µM] | -2% | -21% | 6 | 12%
CC(CC(=O)Nc1nc2ccccc2[nH]1)c1ccccc1 (stereo unspecified) | -14 | 4.5µM* | ? | ? | -11 | ?
COc1ccc2cc(CNC(=O)c3nn(C)c(=O)c4ccccc34)ccc2c1 | / | / | / | / | 0 | /
O=C(/C=C/c1ccc(Cl)cc1Cl)N[C@@H]1C[C@H]2CC[C@@H]1C2 | / | / | / | / | 9 | /
O=C(CSc1nc(-c2ccc(F)cc2)[nH]c1-c1ccccc1)Nc1ccccc1 | / | / | 18µM* | 12µM* | 5 | /
COC(=O)c1c(-c2cccc3ccccc23)csc1NC(=O)Cc1ccc(OC)c(OC)c1 | ? | -22% | 26µM* | 12µM* | -5 | 4%
CN(c1ccccc1)S(=O)(=O)c1ccc(Cl)c(C(=O)NCc2ccccc2CN2CCCC2)c1 | ? | / | ? | 23µM* | -8 | /
CN1CCN(C(=O)/C(=C/c2ccc([N+](=O)[O-])cc2)NC(=O)c2ccccc2)CC1 | 13 | -3% | 14% | 7% | 1 | -16%
COc1cc(-c2nc3ccc(N4CCN(C)CC4)cc3[nH]2)cc(OC)c1OC | -52* | ? | ? | ? | 6 | 7.1µM*
COc1cc(/C=N/NS(=O)(=O)c2ccccc2)ccc1OS(=O)(=O)c1ccc(C)cc1 | -4 | -3% | 1% | -6% | -7 | -7%
Cc1ccc(S(=O)(=O)N(C)CCCN(C)c2nc(-c3cccs3)nc3ccccc23)cc1 | / | / | 16µM* | 11µM* | -6 | /
CCCn1c(NC(=O)C2CCN(S(=O)(=O)c3cccs3)CC2)nc2ccccc21 | ? | 4.5µM* | 15µM* | 16µM* | -5 | 1.4µM*
SMILES | IL1B secr inh | Gal4-VP16 FLuc | TDP1 cell CPT | TDP1 cell noCPT | LDHA inh | RORgamma inh
O=C(O)c1cc([N+](=O)[O-])ccc1C(=O)Nc1ccccc1 | 12 | 0% | 16% | 2% | 1 | 2%
COc1cc(/C=N/Nc2nc(Nc3ccc(C)cc3)nc(-n3nc(C)cc3C)n2)cc(OC)c1OC | 4 | ? | 4.6µM* | 2.9µM* | -18 | -25%
O=C(Cc1ccc(Cl)cc1)Nc1ccccn1 | -2 | 8% | 16% | 3% | 1 | 6%
COc1ccc(OC)c(NC(=O)CCc2c(C)nc3c(c(C)nn3C(C)(C)C)c2C)c1 | / | / | ? | 16µM* | 2 | /
N#CC1=C(N)N(c2ccccc2C(F)(F)F)C2=C(C(=O)CCC2)C1c1ccsc1 (stereo unspecified) | / | / | / | / | 7 | /
COc1ccc(Cc2n[nH]c(=S)n2C)cc1Br | -68* | -7% | 1% | -10% | -11 | 38%
Cn1cc(C(=O)N2CCNC(=O)C2)c2ccccc21 | / | / | / | / | 5 | /
OCC(O)COc1cccc2ccccc12 (stereo unspecified) | / | / | 0% | 0% | / | /
O=C(Cn1nc(CNc2ccc(Cl)cc2)[n+]2c1CCCCC2)c1ccccc1 | -53* | -2% | 5.2µM* | 8.2µM* | -3 | 23%
CCN(CC)S(=O)(=O)c1ccc(N2CCCC2)c(NS(=O)(=O)c2ccc(OC)cc2)c1 | 10 | -4% | ? | 16µM* | 3 | 20%
COc1ccc(CNC(=O)Cc2c(C)c3cc4c(C)coc4c(C)c3oc2=O)cc1OC | / | / | ? | ? | -4 | /
C#CCOc1ccc(/C=C2/C(=O)ON=C2C)cc1Cl | -14 | -2% | ? | 18µM* | -7 | 2%
Cc1nnc(N2CCOCC2)c2c1nnn2Cc1ccccc1Cl | / | / | / | / | -1 | /
CC(C)C[C@@H](CN1CCCC1CN1C(=S)NC[C@@H]1Cc1ccccc1)N1C[C@H](Cc2ccccc2)N(CC2CCCCCC2)C1=S (stereo partly specified) | 42 | / | 10µM* | ? | -2 | /
Cc1cccc(NC(=S)NNC(=O)C(c2ccccc2)c2ccccc2)c1C | / | / | / | / | 0 | /
COc1ccc(OC)c2c(=S)c3ccccc3[nH]c12 | / | -16% | 24µM* | ? | / | -42%
CN(CC(=O)Nc1ccc(Cl)c(C(F)(F)F)c1)C(=O)c1cc(-c2ccncc2)nc2ccccc12 | -96* | / | ? | 18µM* | -6 | /
CCCN1CCCc2cc(CN(CCCN3CCOCC3)C(=O)Nc3ccc(CC)cc3)ccc21 | / | / | 23µM* | 21µM* | 4 | /
Cc1cc2ccccc2n1CC(=O)NC1CCC(C)CC1 (stereo unspecified) | / | / | / | / | -1 | /
COCCNC(=O)NC(=O)CN(Cc1ccccc1)c1cccc(C)c1 | / | / | / | / | 1 | /
CCCCCOC(=O)Cc1c(O)c2ccccc2n(C)c1=O | -20 | 2% | 16µM* | 16µM* | 1 | ?
